{"source": "PubChem BioAssay AID2410", "about": "(Southern Research Specialized Biocontainment Screening …, 2010)", "note": "The whole screen tested about 2,500 compounds, of which about 2,100 (84%) were called active.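 Rule for the calls: active = toxic compounds, whose cell viability fell below 70% of untreated control cells; inactive = the rest.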 The set was probably picked from earlier hits. These entries were drawn from the full list. Results with a measured potency or affinity are listed apart."}
{"experiment": "HEp-2 cell cytotoxicity, dose response, cytotoxicity control for RSV inhibitor project, HTS (AID 2410);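 note: cells exposed to compound for six days before readout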", "details": "HEp-2 viability, luminescence, cytotoxicity counter-screen; series mostly up to 50 µM"}
{"compound": "COCCN(C(=O)CSc1nnc(-c2ccc(C)c(C)c2)o1)c1c(N)n(CC(C)C)c(=O)[nH]c1=O", "outcome": "inactive"}
{"compound": "COc1ccc2[nH]c3c(=S)nc[nH]c3c2c1", "outcome": "inactive"}
{"compound": "c1ccc(N2CCN(Cc3nc4ccccc4[nH]3)CC2)nc1", "outcome": "inactive"}
{"compound": "CC(=O)Nc1ccc(NC(=O)C(C)OC(=O)c2ccccc2C(=O)c2ccc(Cl)c([N+](=O)[O-])c2)cc1", "note": "(centres undefined)", "outcome": "inactive"}
{"compound": "O=C(OCC(=O)N1CCCC1=O)c1ccc(Cl)cc1[N+](=O)[O-]", "outcome": "inactive"}
{"compound": "COc1ccc(C(=O)NCC(=O)N/N=C/c2c(C)[nH]c3ccccc23)cc1OC", "outcome": "inactive"}
{"compound": "COc1cc(O)cc(O)c1C(=O)/C=C/c1ccccc1", "outcome": "inactive"}
{"compound": "COc1ccc(C(CNC(=S)NCc2ccccc2)N2CCCC2)cc1", "note": "(centres undefined)", "outcome": "inactive"}
{"compound": "COC(=O)C1=C(C)N(Cc2ccccc2)C(=O)N[C@H]1c1ccc(Br)cc1", "outcome": "inactive"}
{"compound": "CC(=O)Nc1ccc(C(=O)OCc2ccc(Cl)cc2)cc1", "outcome": "inactive"}
{"compound": "COc1cc(/C=N/N=C(\\N)c2nonc2N)cc(OC)c1OC", "outcome": "inactive"}
{"compound": "COc1cccc(/C=N/N=C(\\N)c2nonc2N)c1O", "outcome": "inactive"}
{"compound": "C/C(N)=C(/C#N)C(=O)COc1ncnc2ccccc12", "outcome": "inactive"}
{"compound": "C/C(N)=C(/C#N)C(=O)COC(=O)c1cccc(C)c1O", "outcome": "inactive"}
{"compound": "C/C(N)=C(/C#N)C(=O)COc1ncnc2ccc(Br)cc12", "outcome": "inactive"}
{"compound": "Cc1c(NC(=O)CN2C(=O)NC3(CCCCC3C)C2=O)cccc1[N+](=O)[O-]", "note": "(centres undefined)", "outcome": "inactive"}
{"compound": "Fc1cccc(Nc2nc(-c3ccncc3)nc3ccccc23)c1", "outcome": "inactive"}
{"compound": "COc1ccc(/C(C)=N/NC(=O)CN(c2ccc(OC)cc2)S(=O)(=O)c2ccccc2)cc1", "outcome": "inactive"}
{"compound": "Cc1nc2nc(-c3ccccc3)nn2c(C)c1Cl", "outcome": "inactive"}
{"compound": "O=C(c1cc(-c2ccc(Cl)cc2Cl)on1)N1CCOCC1", "outcome": "inactive"}
{"compound": "Cc1ccc(-c2nc(CCN3C(=O)c4ccccc4C3=O)cs2)cc1", "outcome": "inactive"}
{"compound": "Cc1ccc2c(n1)sc1c(-c3ccc(Br)cc3)c(C#N)c(N)nc12", "outcome": "inactive"}
{"compound": "Nc1ccc(Br)c2c1C(=O)c1ccccc1C2=O", "outcome": "inactive"}
{"compound": "COc1ccc(N(C)C(=O)C2CCCN2S(=O)(=O)c2cccc3nsnc23)c(OC)c1", "note": "(centres undefined)", "outcome": "inactive"}
{"compound": "COc1ccc(NC(=O)c2cccs2)c([N+](=O)[O-])c1", "outcome": "inactive"}
{"compound": "COc1ccccc1CNC(=O)C1CCN(S(=O)(=O)c2cccc3nonc23)CC1", "outcome": "inactive"}
{"compound": "C/C(NC(=O)c1cccc(F)c1)=C1/C(=O)C[C@@H]2[C@H]1C2(C)C", "outcome": "inactive"}
{"compound": "C/C(N)=C(/C#N)C(=O)CN1C(=O)NC(Cc2c[nH]c3ccccc23)C1=O", "note": "(centres undefined)", "outcome": "inactive"}
{"compound": "O=C(Nc1ccon1)c1sc2ccccc2c1Cl", "outcome": "inactive"}
{"compound": "CS(=O)(=O)NNC(=O)c1cc2cc3ccccc3nc2s1", "outcome": "inactive"}
{"compound": "O=C(Nc1ccc(Cl)cc1)N1CCc2[nH]c3ccccc3c2C1", "outcome": "inactive"}
{"compound": "CCC(=O)Nc1nc(C)c(-c2csc(Nc3ccccn3)n2)s1", "outcome": "inactive"}
{"compound": "Cc1cc(Nc2cccc(Cl)c2)nc(-c2ccccc2O)n1", "outcome": "inactive"}
{"compound": "Cc1cc(Nc2cccc(F)c2)nc(-c2ccccc2O)n1", "outcome": "inactive"}
{"compound": "CC1CCCN(C(=O)COC(=O)c2ccc3[nH]c4c(c3c2)CCCC4)C1", "note": "(centres undefined)", "outcome": "inactive"}
{"compound": "Cc1cccc(C)c1N=Cc1c(O)n(-c2nccs2)c(=O)c2ccccc12", "outcome": "inactive"}
{"compound": "COc1ccccc1NCC(=O)Nc1cc(S(=O)(=O)N2CCOCC2)ccc1N1CCOCC1", "outcome": "inactive"}
{"compound": "Cc1ccnc(NC(=O)c2cccc(S(=O)(=O)N3CCN(c4ccccc4)CC3)c2)c1", "outcome": "inactive"}
{"compound": "O=C(NCc1ccccc1Cl)C1CCN(S(=O)(=O)c2cccc3nonc23)CC1", "outcome": "inactive"}
{"compound": "COc1ccc2o/c(=N\\O)c(C(=O)Nc3ccccc3OC)cc2c1", "outcome": "inactive"}
{"compound": "COc1ccc(C(=O)N/C(=C/c2cccs2)c2nc3ccccc3[nH]2)cc1OC", "outcome": "inactive"}
{"compound": "CSc1nc(N2CCOCC2)nc2ccc(C)cc12", "outcome": "inactive"}
{"compound": "O=C1c2ccccc2C(=O)N1CCCCN(C(=O)c1cc2ccccc2oc1=O)c1ccc(Cl)cc1", "outcome": "inactive"}
{"compound": "COc1ccccc1CNC(=O)C(NS(=O)(=O)c1cccc2nsnc12)C(C)C", "note": "(centres undefined)", "outcome": "inactive"}
{"compound": "CCC(C)n1ncn(-c2ccc(N3CCN(c4ccc(OCC5COC(Cn6cncn6)(c6ccc(Cl)cc6Cl)O5)cc4)CC3)cc2)c1=O", "note": "(centres undefined)", "outcome": "inactive"}
{"compound": "Brc1cnc(N2CCOCC2)nc1N1CCCCC1", "outcome": "inactive"}
{"compound": "CCOc1ccc(CNC(=O)CCCn2nc(CC)n3c(cc4occc43)c2=O)cc1", "outcome": "inactive"}
{"compound": "N#Cc1ccccc1Cn1c(=O)oc2ccccc21", "outcome": "inactive"}
{"compound": "COC(=O)c1ccc(Oc2nc(N3CCCCC3)nc(N3CCOCC3)n2)cc1", "outcome": "inactive"}
{"compound": "CCCCNC(=O)CC1N=C2c3ccccc3N=C(SCC(=O)Nc3ccc(OC)cc3)N2C1=O", "note": "(centres undefined)", "outcome": "inactive"}
{"compound": "O=C(/C=C/c1ccc(O)c(O)c1)OC1C(O)CC(OC(=O)/C=C/c2ccc(O)c(O)c2)(C(=O)O)CC1O", "note": "(centres undefined)", "outcome": "inactive"}
{"compound": "N#Cc1ccccc1NC(=O)c1ccc2c(Cl)c3c(nc2c1)CCCC3", "outcome": "inactive"}
{"compound": "CC(=O)N1N=C(c2ccc(C)cc2)OC1c1cccnc1", "note": "(centres undefined)", "outcome": "inactive"}
{"compound": "COc1ccc(-c2nn(-c3ccccc3)cc2/C=N/O)cc1", "outcome": "inactive"}
{"compound": "OCc1cn(-c2ccccc2)nc1-c1ccc(Br)cc1", "outcome": "inactive"}
{"compound": "O=[N+]([O-])c1ccc(N/N=C/c2ccccc2)cc1", "outcome": "inactive"}
{"compound": "CC(Oc1ccc(F)cc1)C(=O)Nc1ccc2ccccc2c1", "note": "(centres undefined)", "outcome": "inactive"}
{"compound": "Cc1c(C)n(C)c2ccc([N+](=O)[O-])cc12", "outcome": "inactive"}
{"compound": "O=c1c2sccc2n(Cc2cc(=O)n3ccccc3n2)c(=O)n1-c1ccccc1", "outcome": "inactive"}
{"compound": "CN(Cc1nc2ccccc2c(=O)[nH]1)C(=O)c1cc(C2CC2)nn1-c1ccccc1", "outcome": "inactive"}
{"compound": "CCN(Cc1nc2ccccc2c(=O)[nH]1)C(=O)c1cc(C2CC2)nn1-c1ccccc1", "outcome": "inactive"}
{"compound": "COc1ccccc1/C=C/C(=O)NCC(=O)N/N=C(/C)c1ccc(Cl)cc1", "outcome": "inactive"}
{"compound": "Cc1nn2c(-c3ccc(F)cc3)ccnc2c1Br", "outcome": "inactive"}
{"compound": "CC(=O)c1sc(-c2ccccc2Cl)nc1C", "outcome": "inactive"}
{"compound": "O=C(Nc1ccon1)c1ccc(N2CCCCC2)c([N+](=O)[O-])c1", "outcome": "inactive"}
{"compound": "c1csc(-c2nc3c4ccccc4c4ccccc4c3[nH]2)c1", "outcome": "inactive"}
{"compound": "Cc1c(SCCO)c(=O)[nH]c2cc3c(cc12)OCO3", "outcome": "inactive"}
{"compound": "O=C(/C=C/c1ccc(O)c(O)c1)O[C@@H]1C[C@](O)(C(=O)O)C[C@@H](O)[C@H]1O", "outcome": "inactive"}
{"compound": "COc1ccc2cc(CN(CCc3ccccc3)Cc3nnnn3Cc3ccco3)c(=O)[nH]c2c1", "outcome": "inactive"}
{"compound": "CCOC(=O)c1c(C)[nH]c(C(=O)COC(=O)C2(C)CC2(Cl)Cl)c1C", "note": "(centres undefined)", "outcome": "inactive"}
{"compound": "O=c1nc(Nc2ccc(OCc3ccccc3)cc2)sc2ncccc12", "outcome": "inactive"}
{"compound": "Cc1csc(N(C)C(=O)CSc2nnc(COc3ccccc3C)o2)n1", "outcome": "inactive"}
{"compound": "COC(=O)c1ccc(NC2c3ncccc3C(=O)N2Cc2cccs2)cc1", "note": "(centres undefined)", "outcome": "inactive"}
{"compound": "Cc1[nH]c2ccccc2c1C(=O)CSc1ccccn1", "outcome": "inactive"}
{"compound": "CSc1nc2ccc(Nc3nc(N4CCOCC4)nc(N4CCOCC4)n3)cc2s1", "outcome": "inactive"}
{"compound": "Cc1ccc(Nc2nc(N3CCOCC3)nc(N3CCOCC3)n2)cc1Cl", "outcome": "inactive"}
{"compound": "O=C(c1ccccc1Cl)N1CCN(c2ccccn2)CC1", "outcome": "inactive"}
{"compound": "CSc1nnc(Cn2c(=O)sc3ccccc32)n1CCc1ccccc1", "outcome": "inactive"}
{"compound": "CCOC(=O)CSc1nnc(CNC(=O)c2ccc([N+](=O)[O-])cc2)n1C", "outcome": "inactive"}
{"compound": "C#CCOCCOCCOCCNc1nc(N2CCN(C(=O)CCCCCCCCCCNC(=O)[C@@H]([C@H](C)O)n3cc(C)nn3)CC2)nc(N2CCN(C(=O)CCCCCCCCCCNC(=O)[C@@H]([C@H](C)O)n3cc(C)nn3)CC2)n1", "outcome": "inactive"}
{"compound": "Cc1ccccc1NC(=O)COC(=O)Cc1ccsc1", "outcome": "inactive"}
{"compound": "COc1ccc(S(=O)(=O)N2CCN(CCO)CC2)cc1-c1nnc2c3ccccc3c(C)nn12", "outcome": "inactive"}
{"compound": "Cc1cc(N2C(=O)CC(N3CCN(c4ccc(C(=O)c5cccs5)cc4)CC3)C2=O)no1", "note": "(centres undefined)", "outcome": "inactive"}
{"compound": "C/C(=N/OCO/N=C(/C)c1ccc(F)cc1)c1ccc(F)cc1", "outcome": "inactive"}
{"compound": "O=c1c(OC2OC(CO)C(O)C(O)C2OC2OC(CO)C(O)C(O)C2OC2OC(CO)C(O)C(O)C2O)c(-c2ccc(O)c(O)c2)oc2cc(O)cc(O)c12", "note": "(centres undefined)", "outcome": "inactive"}
{"compound": "CCC(=O)Nc1ccc(C(=O)OCc2ccccc2Cl)cc1", "outcome": "inactive"}
{"compound": "Cc1ccc(-n2c(=O)c3sccc3n(Cc3cc(=O)n4ccccc4n3)c2=O)cc1F", "outcome": "inactive"}
{"compound": "COc1ccc(Br)cc1/C=C/C(=O)Nc1ccc2ccccc2c1", "outcome": "inactive"}
{"compound": "CCOc1cc(/C=N\\Nc2nc(Nc3ccccc3)nc(N3CCOCC3)n2)ccc1OC(=O)c1ccco1", "outcome": "inactive"}
{"compound": "S=C(NCCc1ccccc1)N/N=C/c1cccc(Cl)c1Cl", "outcome": "inactive"}
{"compound": "c1ccc2c(c1)OCCc1c-2[nH]c2ccccc12", "outcome": "inactive"}
{"compound": "COC(=O)c1ccc(Cn2c(CN3CCOCC3)nc3ccccc3c2=O)o1", "outcome": "inactive"}
{"compound": "CCn1c(=NC(=O)c2ccco2)sc2cccc(F)c21", "outcome": "inactive"}
{"compound": "CC(=NCc1ccco1)C1=C(O)c2ccccc2C1=O", "outcome": "inactive"}
{"compound": "Cn1nnc(-c2ccc(OCc3ccccc3F)cc2)n1", "outcome": "inactive"}
{"compound": "CC/C(=N\\Nc1ccc([N+](=O)[O-])cc1)c1ccccc1", "outcome": "inactive"}
{"compound": "COC(=O)c1cc2n3ccccc3c(C)c(-c3ccccc3)c-2c1C(=O)OC", "outcome": "inactive"}
{"compound": "CCOc1ccc2nc(NC(=O)C(CCSC)NS(=O)(=O)c3cccs3)sc2c1", "note": "(centres undefined)", "outcome": "inactive"}
{"compound": "O=C(CSc1ccccn1)Nc1nc2c(ccc3ccccc32)s1", "outcome": "inactive"}
{"compound": "Cc1ccc(-c2nc3c(c(=O)c4ccccc4n3C)c(=O)n2Cc2ccco2)cc1", "outcome": "inactive"}
{"compound": "COCCn1c(-c2cccc(Br)c2)nc2c(c(=O)c3ccccc3n2C)c1=O", "outcome": "inactive"}
{"compound": "COc1ccc(Cn2c(-c3ccccc3C)nc3c(c(=O)c4ccccc4n3C)c2=O)cc1", "outcome": "inactive"}
{"compound": "COCCn1c(-c2ccccc2Cl)nc2c(c(=O)c3ccccc3n2C)c1=O", "outcome": "inactive"}
{"compound": "Nn1c(COc2ccccc2)nc2ccccc2c1=O", "outcome": "inactive"}
